From PubChem BioAssay (NCI)
The panel holds about 79,000 compounds, 15% with a hit somewhere; the sample as a whole holds those more often. No stated cut-off is given here; in the data, active means growth inhibition above about 70%; inactive means the rest.

Columns and labels:
[1] = NCI Yeast Anticancer Drug Screen. Data for the rad50 strain (AID 155);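 further: 0% = growth of vehicle-only cultures of the same strain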; conditions: S. cerevisiae rad50 strain growth inhibition, stronger effect = higher value; at 50.0 µM unless noted
Procedure, shortened: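 Relative growth inhibition (compound vs vehicle) was measured in yeast with a defined repair-gene alteration.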

[2] = NCI Yeast Anticancer Drug Screen. Data for the mec2-1 strain (AID 157); conditions: S. cerevisiae mec2-1 strain, stronger effect = higher value; at 50.0 µM unless noted
Procedure, shortened: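 Using mec2-1 yeast: add compound, measure growth, express inhibition versus vehicle-treated cultures.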

[3] = NCI Yeast Anticancer Drug Screen. Data for the sgs1 mgt1 strain (AID 161);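 further: 0% = growth of cultures given vehicle only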; conditions: S. cerevisiae sgs1 mgt1 strain, stronger effect = higher value; at 50.0 µM unless noted
Procedure, shortened: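 Compounds are added to genetically altered yeast, and growth is compared with cultures given vehicle alone to give percent inhibition.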

[4] = NCI Yeast Anticancer Drug Screen. Data for the cln2 rad14 strain (AID 165);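 further: 0% = growth equal to vehicle treated cultures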; conditions: S. cerevisiae cln2 rad14 strain, stronger effect = higher value; at 50.0 µM unless noted
Procedure, shortened: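 Yeast strain cln2 rad14, bearing defects in cell cycle control and DNA repair, serves as the test system; values reflect growth inhibition compared with vehicle.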

[5] = NCI Yeast Anticancer Drug Screen. Data for the bub3 strain (AID 167); conditions: S. cerevisiae bub3 mutant strain, stronger effect = higher value; at 50.0 µM unless noted
Procedure, shortened: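 Screening used yeast with an engineered genetic alteration affecting cell cycle control. Compound-exposed cultures were compared with vehicle cultures, and reduced growth was taken as inhibition.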

[6] = NCI Yeast Anticancer Drug Screen. Data for the mlh1 rad18 strain (AID 175); conditions: S. cerevisiae mlh1 rad18 strain growth inhibition, stronger effect = higher value; at 50.0 µM unless noted
Procedure, shortened: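 Steps: expose repair-defective yeast to compound; measure growth; express inhibition against vehicle-treated controls.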

Measured: growth inhibition

CCCCCCCCCCCC(O)C(C)(C)C (stereo unspecified)
inactive: [1] 23.7% | [2] 10.1% | [3] -12.6% | [4] -39.2% | [5] 11.9% | [6] 10.3%

CCCCCCCCCCCCCCCCCCCCCCCCCCO
inactive: [1] -16.2% | [2] -10.4% | [3] -13.8% | [4] -8.85% | [5] -1.3% | [6] -7.25%

CC(O)C(=O)OCCOc1ccc(Cl)cc1Cl (stereo unspecified)
inactive: [1] 7.75% | [2] 10.3% | [3] 27.3% | [4] -38.1% | [5] 31.3% | [6] 28.2%

CN=Nc1c(O)[nH]c2ccc(C)cc12
inactive: [1] -5.25% | [2] 0.2% | [3] -8.3% | [4] -43.1% | [5] -8.15% | [6] 2.05%

NCCCOB(OCCCN)OCCCN
inactive: [1] 8.3% | [2] -7.4% | [3] -17.1% | [4] -20.2% | [5] -2.45% | [6] -10.2%

O=C1c2ccccc2CCC1c1ccccc1 (stereo unspecified)
inactive: [1] -1.65% | [2] -0.7% | [3] -5.2% | [4] -1.05% | [5] -10.7% | [6] -23.4%

Cc1ccc(/C=C2\CCCC\C2=N\O)cc1
inactive: [1] 5.15% | [2] -7% | [3] 2.3% | [4] -10.2% | [5] -22.6% | [6] 2.15%

O=C(O)c1cc(Cl)cc(C(=O)O)n1
inactive: [1] -19.4% | [2] -1.75% | [3] -11.8% | [4] 16.1% | [5] 4.65% | [6] -1.7%

O=C(O)Cc1cc(=O)oc2ccccc12
inactive: [1] 7.4% | [2] -12.3% | [3] 8.2% | [4] -15.8% | [5] -6.8% | [6] 8.75%

CCC(=O)Nc1ccccc1Cl
inactive: [1] 3.6% | [2] -1.1% | [3] -15.4% | [4] -42.6% | [5] -1.95% | [6] 4.95%

CC(C)(C)OC(=O)NCCCCC(N)C(N)=O (stereo unspecified)
inactive: [1] -19.6% | [2] -32.2% | [3] -31.9% | [4] 15.8% | [5] 5.15% | [6] -1.95%

CCN(CC)c1ccc2cc(C(=O)NCc3ccccc3)c(=N)oc2c1
inactive: [1] 9.7% | [2] 15.8% | [3] -15.8% | [4] 3.45% | [5] -38% | [6] 7.35%

CCCOC(=O)CCCC(=O)N(C(C)C)C(C)C
inactive: [1] -12.3% | [2] -2.7% | [3] 12.2% | [4] -29.5% | [5] 21.9% | [6] 4.65%

O=C(Nc1ccc(-c2cn3ccccc3n2)cc1)c1ccccc1O
inactive: [1] 7.7% | [2] -11.8% | [3] 20.6% | [4] 36.1% | [5] 10.2% | [6] 4.75%

OC(Cc1ccc2ccccc2n1)(C(F)(F)F)C(F)(F)F
inactive: [1] -53.8% | [2] -43.6% | [3] -37.4% | [4] -3.85% | [5] -29.9% | [6] -21.8%

CC(=O)Oc1c(C)c2c(c3ncccc13)OC(C)C2 (stereo unspecified)
inactive: [1] 39.2% | [2] 14.1% | [3] 32.4% | [4] 19.1% | [5] 40.1% | [6] 34.8%

CCOC(=O)c1cnc(NN)[nH]c1=O
inactive: [1] -5.3% | [2] -4.9% | [3] -10.6% | [4] -46.4% | [5] -13.8% | [6] -4.65%

OCCC1CCCCN1 (stereo unspecified)
inactive: [1] 9.25% | [2] -8.4% | [3] -20.4% | [4] -18.4% | [5] -0.75% | [6] 54.5%

NC(=O)c1cncn1C1OCC(O)C(O)C1O (stereo unspecified)
inactive: [1] 10.2% | [2] 6.4% | [3] 3.85% | [4] -6.8% | [5] 3.1% | [6] -20.2%

O=C(O)CCC(=O)c1ccc(F)cc1
inactive: [1] -20.6% | [2] -13.7% | [3] -13.6% | [4] -0.95% | [5] -22.6% | [6] -7.65%

Cc1ccnc(NS(=O)(=O)c2ccc(N=[N+]=[N-])cc2)n1
inactive: [1] -3.2% | [2] -6% | [3] 1.9% | [4] -7.4% | [5] -17.6% | [6] -14%
